Many of the other results were omitted from the sample, so hits are more common in it than they were.
ER stress death – ER stress cell death inhibition. CSM14.1 thapsigargin ER stress survival, ATP luminescence. relative survival (cellular ATP), % at 15 µg/mL (by protocol). 48,000 tested, 0.33% active. AID 1010;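 active = survival measured by cellular ATP above 50% at 15 µg/ml in the first screen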;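 note: cell death triggered by about 15 µM thapsigargin; ATP read 24 h after thapsigargin was added; plate controls were thapsigargin with DMSO for no effect and DMSO without thapsigargin for full effect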
* = called active by the depositor.

Screening COc1ccc(NC(=O)c2cc(-c3ccc(OC)cc3OC)nc3ccccc23)c(OC)c1 returned ER stress death 4.
`Cc1ccc(S(=O)(=O)OCP(=O)(c2ccccc2)c2ccccc2)cc1` gave ER stress death -2.
Cc1ccnc(NC(=O)CSc2nc3ccccc3[nH]2)c1 was read as ER stress death -1.
Cc1ccccc1NC1CC(C)N(C(=O)c2ccccc2)c2c(C)cccc21 (stereo unspecified) was read as ER stress death 4.
`Cc1c(OCc2ccccc2)ccc2c3c(c(=O)oc12)CCCC3` gave ER stress death 8.
`COc1cc(CN2CCN(C(=O)c3ccc([N+](=O)[O-])cc3)CC2)cc(OC)c1OC` gave ER stress death 9.
For COCCOC(=O)c1ccc(NC(=O)COc2ccc(Cl)cc2Cl)cc1 the results were ER stress death 1.
Screening COc1ccc(OC)c(S(=O)(=O)NCc2ccc3c(c2)OCO3)c1 returned ER stress death 7.
CC1(C)OC2OC(C(=O)Nc3ccccc3)C3OC(C)(C)OC3C2O1 (stereo unspecified) was read as ER stress death 1.
For Cc1cc(OCCCCCn2ccnc2)cc(C)c1Cl the results were ER stress death 37.
Cc1ccc(NC(=O)c2cc(C(=O)O)ccc2C(=O)O)c([N+](=O)[O-])c1 was read as ER stress death 13.
CCn1c2ccccc2c2cc(C3C(C(=O)OCC4CCCO4)=C(C)NC4=C3C(=O)CCC4)ccc21 (stereo unspecified) was read as ER stress death 96*.
For Cc1ccc(NC(=O)CSc2nc3ccccc3s2)c([N+](=O)[O-])c1 the results were ER stress death 6.
For CCOc1ccc(C2Nc3ccccc3NC3=C2C(=O)CC(c2ccc(OC)cc2)C3)cc1OC (stereo unspecified) the results were ER stress death 5.
CCOC(=O)c1c(NC(=O)c2cncc(Br)c2)sc2c1CCC2 was read as ER stress death 9.
Screening COc1cccc(NC(=O)c2cc(Br)ccc2I)c1 returned ER stress death -2.
`NC(=O)c1ccccc1N=Cc1cccc([N+](=O)[O-])c1` gave ER stress death 1.
`O=C(NCc1ccncc1)C(=O)Nc1nc(C23CC4CC(CC(C4)C2)C3)cs1` gave ER stress death 88*.
For CCCCOc1ccccc1C1Nc2ccccc2NC2=C1C(=O)CC(c1ccccc1)C2 (stereo unspecified) the results were ER stress death 53*.
`COc1ccc(C2Nc3ccccc3NC3=C2C(=O)CC(c2ccc(Cl)cc2)C3)cc1` (stereo unspecified) gave ER stress death 8.
Nc1ccc2nc(SCC(=O)NC(c3ccccc3)c3ccccc3)sc2c1 was read as ER stress death 3.
Screening O=C(N/N=C/c1ccc(Cl)c([N+](=O)[O-])c1)/C(=C\c1ccc2c(c1)OCO2)NC(=O)c1ccccc1 returned ER stress death 81*.
COc1ccc(C(=O)Nc2nc(C34CC5CC(CC(C5)C3)C4)cs2)cc1 was read as ER stress death 8.
Screening Cc1ccc(C2(c3ccc(C)cc3)CC2C(=O)Nc2ccncc2)cc1 (stereo unspecified) returned ER stress death -1.
Cc1ccccc1C(=O)NNC(=O)C(C)C was read as ER stress death 29.
Screening Cc1ccc(P(=O)(CSC(=N)N)c2ccc(C)cc2)cc1 returned ER stress death 58*.
For COc1cc(-c2ccc(NCN3C(=O)c4ccccc4C3=O)c(OC)c2)ccc1NCN1C(=O)c2ccccc2C1=O the results were ER stress death 10.
For COc1ccc(C2CC(=O)C3=C(C2)Nc2ccccc2NC3c2ccc3ccccc3c2)cc1 (stereo unspecified) the results were ER stress death 50*.
Screening Cc1sc2nc(N)c(C#N)c(-c3ccccc3)c2c1C returned ER stress death 5.
COc1ccc(-c2nc3ccccc3c(C(=O)Nc3ccc(C)cc3)c2C)cc1 was read as ER stress death 3.
`COc1ccc(C2Nc3ccccc3NC3=C2C(=O)CC(C)(C)C3)cc1COc1ccc(F)cc1` (stereo unspecified) gave ER stress death 61*.
For CCCOc1ccccc1NC(=O)CC1Nc2cc(C)c(C)cc2NC1=O (stereo unspecified) the results were ER stress death 2.
Screening CCOc1ccc(N(CC(=O)N2CCCCC2)S(C)(=O)=O)cc1 returned ER stress death 8.
`Clc1ccccc1-n1nnnc1C(Cl)(Cl)c1nnnn1-c1ccccc1Cl` gave ER stress death 10.
For CC1(c2ccccc2)CC(C)(C)N(C(N)=O)c2ccccc21 (stereo unspecified) the results were ER stress death 2.
`Cc1nnc(SCC(=O)N2c3ccccc3C(C)(c3ccc(Br)cc3)CC2(C)C)s1` (stereo unspecified) gave ER stress death -2.
O=C1NC(=O)N(c2ccc(Cl)cc2)C(=O)/C1=C\C=C\c1ccco1 was read as ER stress death 54*.
Screening COC(=O)C1C(=O)CC(C)(O)C(C(=O)OC)C1c1ccc(Br)cc1 (stereo unspecified) returned ER stress death 7.
`CNC(=O)CN(c1ccc(C)cc1)S(=O)(=O)c1ccc(SC)cc1` gave ER stress death 2.
CCCCOc1ccc(C2Nc3ccccc3NC3=C2C(=O)CC(C)(C)C3)cc1 (stereo unspecified) was read as ER stress death -3.
Cc1ccc(N(Cc2ccc(C(=O)N/N=C/c3cc(Br)c(C)o3)cc2)S(C)(=O)=O)cc1C was read as ER stress death 80*.
CCOc1ccc(-c2cc(C(=O)Nc3c(C)cccc3CC)c3ccccc3n2)cc1 was read as ER stress death 2.
Cc1ccc(-c2c(C#N)c(N)nc3c2CCCCC3)s1 was read as ER stress death 3.
For CCOc1cc2oc(=O)cc(C)c2cc1CC the results were ER stress death 3.
`COc1ccc(/C=c2\sc3nc4c(C)c(C)ccc4n3c2=O)cc1` gave ER stress death 7.
Screening Cc1ccc(NC(=O)CC2SC(=Nc3ccccc3)N(c3ccccc3)C2=O)cc1 (stereo unspecified) returned ER stress death -1.
Screening COc1ccc(CN2CCN(C(=O)c3ccc([N+](=O)[O-])cc3)CC2)cc1OCc1ccccc1 returned ER stress death 72*.
O=C(/C=C/c1ccc([N+](=O)[O-])o1)c1ccc(Br)cc1 was read as ER stress death 4.
CN1/C(=C\C(=O)Nc2ccc(Cl)cc2)c2ccccc2CC1(C)C was read as ER stress death -6.
Screening O=C(Nc1cccc2ccccc12)C1OC2OC3(CCCCC3)OC2C2OC3(CCCCC3)OC12 (stereo unspecified) returned ER stress death 115*.
Screening COc1cccc(C(=O)Nc2ccc(N3CCN(C(C)=O)CC3)cc2)c1 returned ER stress death 11.
O=C(Nc1cccc(S(=O)(=O)c2cccc(NC(=O)c3cccs3)c2)c1)c1cccs1 was read as ER stress death 113*.
For COc1ccc(C2CC(=O)C3=C(C2)Nc2ccccc2NC3c2ccc(OC)c(OC)c2)cc1 (stereo unspecified) the results were ER stress death 12.
For Cc1ccc(Cl)cc1NC(=O)CSC(N)=O the results were ER stress death 8.
For O=C(Nc1ccc(O)c(-c2nc3cc(Cl)ccc3o2)c1)c1cccnc1 the results were ER stress death 1.
For CCOc1cc(/C=C2/SC(=S)NC2=O)ccc1OCc1ccc(Cl)c(Cl)c1 the results were ER stress death 1.
COc1ccc(C2CC(=O)C3=C(C2)Nc2ccccc2NC3c2ccc(C(F)(F)F)cc2)cc1 (stereo unspecified) was read as ER stress death 2.

High-throughput results deposited in PubChem by Sanford-Burnham Center for Chemical Genomics.
